# Screens deposited in PubChem BioAssay by National Center for Advancing Translational Sciences (NCATS).
# D2 ag-1 = activates the human D2 dopamine receptor | P14416 | DiscoveRx PathHunter D2 beta-arrestin, luminescence, 90 min; 100% = 57 uM dopamine signal | activation, % (no concentration beside the values) | hit rate 0.084% among 360,000 | AID 624465; in the data active = activation above about 40%
# Target sequence (P14416 whole entry, looked up): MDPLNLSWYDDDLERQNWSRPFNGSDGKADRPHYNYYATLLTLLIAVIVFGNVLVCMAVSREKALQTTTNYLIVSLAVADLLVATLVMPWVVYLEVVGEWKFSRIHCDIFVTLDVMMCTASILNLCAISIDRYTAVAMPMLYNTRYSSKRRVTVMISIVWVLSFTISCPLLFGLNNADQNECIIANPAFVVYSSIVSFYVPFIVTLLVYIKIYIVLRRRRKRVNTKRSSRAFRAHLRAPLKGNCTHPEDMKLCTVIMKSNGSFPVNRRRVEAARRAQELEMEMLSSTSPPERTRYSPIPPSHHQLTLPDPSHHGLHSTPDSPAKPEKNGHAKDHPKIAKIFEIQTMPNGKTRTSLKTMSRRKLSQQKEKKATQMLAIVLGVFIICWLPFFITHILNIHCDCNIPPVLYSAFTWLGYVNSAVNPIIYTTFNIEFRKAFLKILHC
#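 DiscoveRx PathHunter D2 beta-arrestin cells (2,100/well) attached overnight, then compound-stimulated 90 min at 37 C in HBSS/10 mM HEPES/0.1% Tween-20 buffer; beta-galactosidase complementation read by luminescence after 1 h at ambient temperature. Dopamine 57 uM final (EC100) as control.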
# D2 PAM-1 = positive allosteric modulators of human D2 dopamine receptor; P14416; DiscoveRx D2 beta-arrestin cells, luminescence, 90 min; 100% = 57 uM dopamine signal; potentiation, % (test concentration not listed); hit rate 0.23% among 360,000; AID 624464; in the data active = potentiation above about 50%
#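 PathHunter beta-arrestin assay in DiscoveRx D2 cells. Compounds were added with an EC20 of dopamine (50 nM final) for 90 min at 37 deg C. Luminescence was read 1 h after detection reagent, with 57 uM dopamine as the EC100 control.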
# D2 ag-2 = activates the human D2 dopamine receptor. P14416. HEK293 T-REx D2 cells, calcium flux agonist mode. activation, % at 2 µM. hit rate 0.53% among 340,000;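 active = activation over 3 SD above normal in the single-dose calcium agonist read, cut at about 30% in these data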; note: 0% is about no effect
#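 Agonism is scored from calcium flux in a force-coupled, inducible HEK293 cell line expressing D2, read kinetically for 180 s after compound addition against dopamine controls.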
# D2 antagonist = antagonists of human D2 dopamine receptor; HEK293 TREx D2 cells, calcium flux, dopamine EC80; AID 485344; inhibition, % at 10 µM; hit rate 2% among 340,000; P14416; in the data active = inhibition above about 30%; inactive = below that, where a call was filed; note: 0% is about no effect
#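 Dopamine at EC80 is the agonist stimulus; test compounds precede it by 180 s. Calcium flux read kinetically in a force-coupled, inducible HEK293 T-REx D2 cell line.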
# D2 PAM-2 = D2 dopamine receptor (human) potentiation | P14416 | hit rate 0.34% among 340,000 | potentiation, % at 10 µM | HEK293 T-REx D2, calcium flux, EC20 dopamine potentiation | AID 485347;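 active = potentiation over 3 SD above the plate norm, cut at about 30% in these data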; note: 0% is about no effect
#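 Using a no-wash calcium dye in inducible, force-coupled HEK293 Trex cells expressing D2, we tracked fluorescence each second for 180 s after compound, then for 180 s after EC20 dopamine to detect augmented signalling.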
# * = called active by the depositor; ? = inconclusive; nt = no result shown. An excerpt weighted towards active compounds, which were near 2.4% of everything screened.
SMILES,D2 ag-1,D2 PAM-1,D2 ag-2,D2 antagonist,D2 PAM-2
CCn1c(SCC(=O)NC(=O)c2ccccc2OC)nc2ccccc21,-4,-8,0,-1,13
O=C(CCS(=O)(=O)c1cc2c(cc1Cl)NC(=O)CO2)NCCc1ccccc1,-7,0,1,-3,-3
CCOc1cc(N2CCOCC2)c(OCC)cc1NC(=O)CSc1ncccn1,3,1,-1,-9,12
CCC1CN(C(=O)Nc2cccc3c2CCCC3)c2cc(C)ccc2O1 (stereo unspecified),nt,nt,0,nt,4
Cc1cccc(NC(=O)COC(=O)c2nn(-c3ccccc3C(F)(F)F)cc2O)c1C,-2,2,nt,nt,nt
Cc1nc(SCC(=O)Nc2cccc(Cl)c2)n[nH]1,-3,-6,0,-14,30*
Nc1ccc(C(=O)N/N=C2\CCCc3c2[nH]c2ccccc32)cc1,-4,4,nt,nt,nt
CC1(C)CSC(=NCc2ccccc2)N1C(=O)c1cccc([N+](=O)[O-])c1,-7,-1,83*,54*,-24
CCn1c(SCc2ccccc2)nnc1-c1nonc1NC(C)=O,nt,nt,-2,nt,-14
CCOC(=O)c1c(C)[nH]c(C(=O)COC(=O)[C@H](C)N2C(=O)C3CCCCC3C2=O)c1C (stereo partly specified),14,28,nt,nt,nt
CC(NC(=O)C1CCN(C(=O)c2ccc(F)cc2)CC1)c1ccc(-n2ccnc2)cc1 (stereo unspecified),6,-8,2,31*,9
CCN1CCN(C(=S)Nc2ccc3nc4n(c(=O)c3c2)CCCCC4)CC1,-5,-28,5,5,10
Cc1ccc(C(=O)Oc2oc(-c3ccccc3)nc2C=Nc2ccc(N(C)C)cc2)cc1,-1,-18,-2,-8,39*
CCOC(=O)c1cccnc1SCC(=O)Nc1ccc(C)cc1C,nt,nt,1,nt,-16
Cc1ccc(NC(=O)N2CCCC2C(=O)NCC2CCCCC2)cc1 (stereo unspecified),-1,-6,0,35*,-5
CCOc1cc(CNCCc2ccc(S(N)(=O)=O)cc2)ccc1OCc1ccccc1,-3,-10,0,4,41*
CC1CCN(CCCCOc2ccccc2[N+](=O)[O-])CC1,0,-28,1,80*,-26
CCCc1cc(=O)[nH]c(SCC(=O)N2c3ccccc3CC2C)n1 (stereo unspecified),2,10,nt,nt,nt
Cc1ccc(NC(=O)Cn2ccn(-c3ccccc3)c(=O)c2=O)cc1,nt,nt,0,nt,3
O=C1c2cccc3c(N4CCCCC4)ccc(c23)C(=O)N1c1ccc(O)cc1,1,-6,66*,29,-4
CCOc1ccccc1NC(=O)Nc1cc2c(cc1N1CCCCC1)n(CC)c(=O)n2CC,nt,nt,1,nt,-8
CC(=O)c1ccc(NC(=S)N2CCC(Cc3ccccc3)CC2)cc1,-3,-12,-1,32*,-6
COc1cc(NS(=O)(=O)c2ccc(NC(=O)/C=C/c3ccc([N+](=O)[O-])cc3)cc2)ncn1,-5,102*,0,-4,9
C=CCn1c(SCn2nnc3ccccc3c2=O)nnc1-c1ccc(F)cc1,2,-1,0,-6,8
Cc1cc2oc(=O)c(CC(=O)NCCc3ccccc3)c(C)c2c2occ(C(C)(C)C)c12,nt,nt,0,nt,5
SMILES,D2 ag-1,D2 PAM-1,D2 ag-2,D2 antagonist,D2 PAM-2
Cc1c(C(=O)Nc2nc(-c3ccc(F)cc3)ns2)oc2ccc(Cl)cc12,nt,nt,1,nt,15
COc1ccc(CN2CCN(c3ccc(F)cc3)CC2)c(OC)c1OC,6,-41,8,33*,-31
O=C(NCCC1=CCCCC1)c1ccc2c(c1)N(Cc1ccc(Cl)cc1)C(=O)c1ccccc1S2=O (stereo unspecified),nt,nt,1,nt,-5
C[C@H](CO)N1C[C@H](C)[C@@H](CN(C)C)Oc2c(NS(=O)(=O)c3ccc(F)cc3)cccc2C1=O,0,-3,nt,nt,nt
CCOc1cc(/C=N\NC(=O)OC(C)(C)C)ccc1OC(=O)c1ccco1,-1,-9,-2,31*,-3
COc1ccccc1NC(=O)c1ccc(NC(=O)c2ccco2)cc1,-3,1,0,-14,-20
O=C(NC1CCN(Cc2ccccc2)CC1)C1COc2ccccc2O1 (stereo unspecified),3,-46,-2,34*,-25
COc1ccc(N(CC(=O)NCCc2cccc(C)c2)S(=O)(=O)c2c(C)nn(C)c2C)cc1,nt,nt,0,nt,nt
Nc1ccccc1NC1=CC(=O)CC(c2ccco2)C1 (stereo unspecified),-1,-2,1,31*,-3
CCOc1ccc(N=C2C(=O)Nc3ccc(C)c(Br)c32)cc1,-17,-32,1,42*,-3
C=CCN(C)CC/C=C1\c2ccccc2CSc2ccccc21,-2,-32,1,68*,-23
O=C(C1CC1)N1CCc2cc(Br)cc(S(=O)(=O)NC3CCCCC3)c21,-3,-6,0,40*,-4
O=C(Nc1ccc(NC(=O)c2cccs2)cc1)c1ccc2c(c1)OCCO2,-3,-9,3,34*,-17
Cc1cc(OCCN2CCCCCC2)ccc1[N+](=O)[O-],-5,-10,0,34*,-12
COc1ccccc1N1CCN(C/C(C)=C/c2ccccc2)CC1,-2,-18,0,74*,-23
Cc1nc2n(c(=O)c1CCN1CCC(c3noc4cc(F)ccc34)CC1)CCCC2,nt,nt,nt,86*,nt
CCOc1ccccc1C(=O)Nc1ccc(S(=O)(=O)Nc2onc(C)c2C)cc1,nt,nt,-1,nt,0
CCCCNC(=O)N1CCc2ccccc2C1,-3,-14,-1,-5,4
CCN(CC)CCNC(=O)c1ccc(NC(C)=O)cc1,-2,2,1,-4,-4
CN1CCCN(CC(O)COCc2cccs2)CC1 (stereo unspecified),0,-6,0,-4,4
Cn1c(CCN2CCCC2)nc2cc(NS(=O)(=O)c3ccc(F)cc3)ccc21,-1,-42,nt,nt,nt
CCC1CCCCN1CCCNC(=O)CS(=O)Cc1nc(-c2ccc(OC)c(OC)c2)oc1C (stereo unspecified),-4,-8,2,36*,2
Cc1ccc(/C=C/c2ccc(=O)n(Cc3ccc(Cl)cc3Cl)n2)cc1,-2,-1,0,4,36*
O=c1oc2ccccc2cc1-c1nc2c(s1)CCc1ccccc1-2,11,?,-1,9,-10
CCCCNc1nc2ccccc2n1CC(=O)N1CCc2ccccc2C1,-6,-27,0,53*,-24
SMILES,D2 ag-1,D2 PAM-1,D2 ag-2,D2 antagonist,D2 PAM-2
CN1C(=O)/C(=C/c2ccccc2OCc2ccccc2)NC1=S,-4,-19,0,24,-2
Cc1ccc2c(=O)cc(C(=O)N(Cc3ccc(C(C)(C)C)cc3)C3CCS(=O)(=O)C3)oc2c1 (stereo unspecified),nt,nt,0,nt,12
CCN(CC)CCNC(=O)c1ccc(NC(=O)COc2ccc3c(c2)CCC3)cc1,-7,-5,1,32*,2
O=C(COc1ccc(Cl)cc1)OCc1cc(=O)n2nc(C3CC3)sc2n1,nt,nt,0,nt,8
N#Cc1ccccc1OCc1nnc(-c2ccccc2Br)o1,2,-1,0,12,-5
C/C(=N\NC(=S)Nc1cccc(C)c1)c1ccccc1,-8,-40,-1,-6,12
O=C(NNC(=O)C1CCN(S(=O)(=O)c2cccc(C(F)(F)F)c2)CC1)C1CC1,1,3,0,4,-3
